# This is part of a sample that, as a whole, favours compounds with a hit. Of some 79,000 tested, about 15% had one in any assay. Values without a mark were called inactive. Calls of active or inactive are those of the source. Rule as the data show it: active = growth inhibition above about 70%; inactive = the rest.
# Test: NCI Yeast Anticancer Drug Screen. Data for the mlh1 rad18 strain (AID 175)
# Details: S. cerevisiae mlh1 rad18 strain growth inhibition, stronger effect = higher value
# Method: Growth inhibition of yeast strains with defined genetic alterations is measured as a screen for potential anti-cancer activity. Selected strains with alterations in DNA damage repair or cell cycle control were exposed to compounds and growth inhibition was measured relative to vehicle treated controls. The strain used in this assay is mlh1 rad18
# [1] = at 5.0 µM (retest, dose inferred, filed as 0.5)
# [2] = at 50.0 µM (retest, dose inferred, filed as 5.0)
SMILES,growth inhibition [1],growth inhibition [2],growth inhibition (at 50.0 µM)
CCCC(C)OC(=O)Nc1cccc(Cl)c1 (configuration not stated),-20%,16%,97.6% (active)
CCOC(=O)c1ccc(C(C)C)cc1,4%,96% (active),62.1%
O=C(CC(=O)c1ccccc1)CC(=O)c1ccccc1,38%,95% (active),84% (active)
CCCc1cc2c(cc1COc1ccccc1C(=O)O)OCO2,-2%,58%,61.4%
C(=C\c1cccc2ccccc12)/c1ccncc1,-11%,98% (active),99.1% (active)
O=C1C=CC(=O)N1c1ccc(Cl)cc1,80% (active),99% (active),92% (active)
O=C(Nc1ccc(Cl)cc1)OCC1C2C=CC(C2)C1CO (configuration not stated),5%,97% (active),77.8% (active)
CC(=O)N(C1=C(Cl)C(=O)c2ccccc2C1=O)c1ccc(F)cc1,39%,99% (active),99.4% (active)
O=C(O)/C(Cl)=C(\Cl)C(=O)Nc1c(Cl)cccc1Cl,19%,2%,16.1%
OC(CCl)c1ccc2ccc3c(c2c1)Nc1ccccc1S3 (configuration not stated),-1%,86% (active),96.5% (active)
Cc1cccc2c1NC(c1c(C)[nH]c3ccccc13)C2 (configuration not stated),-3%,-22%,67.2%
O=C(CCCCOCCCCC(=O)OCC1CCCO1)OCC1CCCO1 (configuration not stated),-1%,-12%,18.1%
O=C(NCCCN1CC2CCCC2C1)C(C1CCCCC1)C1CCCCC1 (configuration not stated),-3%,96% (active),99.5% (active)
C#CC(CC)(CC)NC(=O)NC(C)(C)C,-21%,-59%,2.3%

# — PubChem BioAssay (NCI)
